Data reported in PubChem BioAssay (EPA / NIEHS).
Active and inactive are the calls of the source. How the source made its calls: active means hit-call score of the fitted dose curve at least 0.9, where 1 is the maximum; inactive means score below 0.9.

Columns and labels:
Details in all cases: mRNA level, 48 h; actives raise or lower the signal
[1] = read-out: JUN Transcription Factor, JUN (gene 3725); assay: LTEA_HepaRG_JUN: Life Technologies and Expression Analysis (LTEA) Assay for JUN Transcription Factor using HepaRG (AID 2283513)
Outline: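 Human HepaRG liver cells receive test chemicals in 0.5% DMSO for 48 h across an eight-point range topping at 100 uM. Expression changes in JUN are scored in both directions against the DMSO vehicle.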

[2] = read-out: Lipase C (LIPC), LIPC (gene 3990); assay: LTEA_HepaRG_LIPC: Life Technologies and Expression Analysis (LTEA) Assay for Lipase C (LIPC) using HepaRG (AID 2283514)
Outline: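 Differentiated human HepaRG cells in serum-free induction medium were exposed in duplicate for 48 h to eight concentrations (top 100 uM, half-log steps, 0.5% DMSO). LIPC mRNA was quantified by TaqMan qRT-PCR, normalized to ACTB, GAPDH and POLR2A, with bidirectional fitting versus DMSO.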

[3] = read-out: Lipoprotein lipase (LPL), LPL (gene 4023); assay: LTEA_HepaRG_LPL: Life Technologies and Expression Analysis (LTEA) Assay for Lipoprotein lipase (LPL) using HepaRG (AID 2283515)
Outline: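 Differentiated human HepaRG cells in serum-free induction medium were exposed in duplicate for 48 h to eight half-log concentrations (top 100 uM) in 0.5% DMSO. LPL mRNA was quantified by TaqMan qRT-PCR, normalized to ACTB, GAPDH and POLR2A.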

[4] = read-out: MicroRNA 122 (MIR122), gene 406906; assay: LTEA_HepaRG_MIR122: Life Technologies and Expression Analysis (LTEA) Assay for MicroRNA 122 (MIR122) using HepaRG (AID 2283516); further: the transcript read is the microRNA miR-122
Outline: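 HepaRG, 48 h exposure, 8-pt half-log from 100 uM, 0.5% DMSO; TaqMan qRT-PCR; bidirectional fit vs DMSO.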

[5] = read-out: matrix metalloproteinase-10 (MMP10), MMP10 (gene 4319); assay: LTEA_HepaRG_MMP10: Life Technologies and Expression Analysis (LTEA) Assay for matrix metalloproteinase-10 (MMP10) using HepaRG (AID 2283517)
Outline: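 HepaRG, collagen I, ~100,000 cells/well; serum-free induction medium; 48 h exposure, duplicate, 8-pt half-log to 100 uM, 0.5% DMSO. Readout: TaqMan qRT-PCR, normalized to ACTB/GAPDH/POLR2A; bidirectional fit vs DMSO.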

MYC, MYC (gene 4609) = assay: LTEA_HepaRG_MYC: Life Technologies and Expression Analysis (LTEA) Assay for MYC using HepaRG (AID 2283518)
Outline: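 Cells are thawed, plated and cultured 48 h, then treated for 48 h with test chemicals (eight half-log concentrations from 100 uM, 0.5% DMSO vehicle). RNA is isolated and MYC expression quantified by qRT-PCR against three housekeeping genes.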

[6] = read-out: matrix metalloproteinase-3 (MMP3), MMP3 (gene 4314); assay: LTEA_HepaRG_MMP3: Life Technologies and Expression Analysis (LTEA) Assay for matrix metalloproteinase-3 (MMP3) using HepaRG (AID 2283519)
Outline: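 Differentiated human HepaRG cells, plated 48 h on collagen I, were exposed in duplicate for 48 h in serum-free induction medium to eight half-log concentrations up to 100 uM in 0.5% DMSO. MMP3 mRNA was quantified by TaqMan qRT-PCR, normalised to ACTB, GAPDH and POLR2A.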

[7] = read-out: Paternally Expressed 10 (PEG10), PEG10 (gene 23089); assay: LTEA_HepaRG_PEG10: Life Technologies and Expression Analysis (LTEA) Assay for Paternally Expressed 10 (PEG10) using HepaRG (AID 2283520)
Outline: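 Chemicals tested on HepaRG cells for 48 h, highest concentration 100 uM. PEG10 expression assessed by qRT-PCR relative to DMSO control.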

[8] = read-out: Nuclear factor NF-kappa-B p105 subunit (Homo sapiens) (UniProt P19838); assay: LTEA_HepaRG_NFKB1: Life Technologies and Expression Analysis (LTEA) Assay for Nuclear Factor Kappa B Subunit 1 (NFKB1) using HepaRG (AID 2283521)
Outline: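 NFKB1 transcript was measured by TaqMan qRT-PCR on Fluidigm arrays, normalised to three housekeeping genes and fitted in both directions against 0.5% DMSO. HepaRG cells were dosed in duplicate for 48 h in serum-free induction medium, eight half-log steps from 100 uM.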

[9] = read-out: Protein phosphatase 2A (PPP2R4), PTPA (gene 5524); assay: LTEA_HepaRG_PPP2R4: Life Technologies and Expression Analysis (LTEA) Assay for Protein phosphatase 2A (PPP2R4) using HepaRG (AID 2283522)
Outline: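 Gene-expression endpoint in HepaRG hepatic cells: 48 h treatment across eight half-log concentrations up to 100 uM in 0.5% DMSO. PPP2R4 mRNA by qRT-PCR, normalized to three endogenous control genes.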

[10] = read-out: Phosphatase and tensin (PTEN), PTEN (gene 5728); assay: LTEA_HepaRG_PTEN: Life Technologies and Expression Analysis (LTEA) Assay for Phosphatase and tensin (PTEN) using HepaRG (AID 2283523)
Outline: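 Differentiated human HepaRG cells, plated 48 h then switched to serum-free induction medium, were exposed in duplicate for 48 h to eight half-log concentrations up to 100 uM in 0.5% DMSO. PTEN mRNA measured by TaqMan qRT-PCR, normalized to ACTB/GAPDH/POLR2A, bidirectional fit versus DMSO.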

[11] = read-out: solute carrier (SLC22A1), SLC22A1 (gene 6580); assay: LTEA_HepaRG_SLC22A1: Life Technologies and Expression Analysis (LTEA) Assay for solute carrier (SLC22A1) using HepaRG (AID 2283524)
Outline: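 Human HepaRG cells were plated 48 h, switched to serum-free induction medium, then exposed in duplicate for 48 h to 8-point half-log series from 100 uM in 0.5% DMSO. SLC22A1 mRNA measured by qRT-PCR, normalized to ACTB/GAPDH/POLR2A, fitted bidirectionally versus DMSO.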

[12] = read-out: Pyruvate Dehydrogenase Kinase 4 (PDK4), PDK4 (gene 5166); assay: LTEA_HepaRG_PDK4: Life Technologies and Expression Analysis (LTEA) Assay for Pyruvate Dehydrogenase Kinase 4 (PDK4) using HepaRG (AID 2283525)
Outline: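 Differentiated human HepaRG cells, pre-cultured 48 h, were exposed in duplicate for 48 h in serum-free induction medium to eight half-log concentrations up to 100 uM in 0.5% DMSO. PDK4 mRNA was quantified by qRT-PCR, normalized to ACTB, GAPDH and POLR2A, bidirectional fitting versus DMSO.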

[13] = read-out: NAD(P)H dehydrogenase [quinone] 1 (NQO1), NQO1 (gene 1728); assay: LTEA_HepaRG_NQO1: Life Technologies and Expression Analysis (LTEA) Assay for NAD(P)H dehydrogenase [quinone] 1 (NQO1) using HepaRG (AID 2283526)
Outline: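 Human HepaRG hepatic cells received chemicals for 48 h in serum-free induction medium with 0.5% DMSO, up to 100 uM. Expression was assessed by TaqMan qRT-PCR against housekeeping controls and fitted bidirectionally against DMSO.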

[14] = read-out: Nuclear factor erythroid 2-related factor 2 (Homo sapiens) (UniProt Q16236); assay: LTEA_HepaRG_NFE2L2: Life Technologies and Expression Analysis (LTEA) Assay for Nuclear factor erythroid 2-related factor 2 (NFE2L2) Transcription Factor using HepaRG (AID 2283527)
Outline: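 Differentiated human HepaRG cells in serum-free induction medium were exposed for 48 h to eight concentrations (top 100 uM, half-log dilutions, 0.5% DMSO), in duplicate. NFE2L2 mRNA was quantified by TaqMan qRT-PCR, normalized to ACTB, GAPDH and POLR2A, with bidirectional fitting versus DMSO.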

[15] = read-out: succinate dehydrogenase complex iron sulfur subunit B (SDHB), SDHB (gene 6390); assay: LTEA_HepaRG_SDHB: Life Technologies and Expression Analysis (LTEA) Assay for succinate dehydrogenase complex iron sulfur subunit B (SDHB) using HepaRG (AID 2283528)
Outline: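 SDHB transcript level read by TaqMan qRT-PCR, housekeeping-normalised (ACTB, GAPDH, POLR2A), after 48 h chemical treatment of plated HepaRG cells; eight concentrations top 100 uM, half-log steps, 0.5% DMSO, duplicates; fitted both directions against DMSO.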

[16] = read-out: Signal transducer and activator of transcription 3 (Homo sapiens) (UniProt P40763); assay: LTEA_HepaRG_STAT3: Life Technologies and Expression Analysis (LTEA) Assay for Signal transducer and activator of transcription (STAT3) using HepaRG (AID 2283529)
Outline: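 Differentiated human HepaRG cells in serum-free induction medium were exposed in duplicate for 48 h to eight half-log concentrations up to 100 uM in 0.5% DMSO. STAT3 mRNA was quantified by TaqMan qRT-PCR, normalized to ACTB, GAPDH and POLR2A, and fitted bidirectionally against DMSO.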

[17] = read-out: solute carrier (SLCO1B1), SLCO1B1 (gene 10599); assay: LTEA_HepaRG_SLCO1B1: Life Technologies and Expression Analysis (LTEA) Assay for solute carrier (SLCO1B1) using HepaRG (AID 2283530)
Outline: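 Gain or loss of SLCO1B1 mRNA is fitted against the 0.5% DMSO vehicle in human HepaRG liver cells treated 48 h at up to 100 uM in half-log steps. Expression comes from qRT-PCR normalized to endogenous controls.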

[18] = read-out: sulfotransferase 2A1 (SULT2A1), SULT2A1 (gene 6822); assay: LTEA_HepaRG_SULT2A1: Life Technologies and Expression Analysis (LTEA) Assay for sulfotransferase 2A1 (SULT2A1) using HepaRG (AID 2283531)
Outline: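 Cells were plated and cultured 48 h, switched to serum-free induction medium, then dosed in duplicate for 48 h (8 concentrations, max 100 uM). RNA was isolated and SULT2A1 expression measured by qRT-PCR; gain or loss of signal fitted relative to DMSO.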

[19] = read-out: Transforming Growth Factor (TGFA), TGFA (gene 7039); assay: LTEA_HepaRG_TGFA: Life Technologies and Expression Analysis (LTEA) Assay for Transforming Growth Factor (TGFA) using HepaRG (AID 2283532)
Outline: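 Differentiated human HepaRG cells, plated 48 h then switched to serum-free induction medium, were exposed in duplicate for 48 h to 8-point half-log series from 100 uM in 0.5% DMSO. TGFA mRNA measured by qRT-PCR, normalized to ACTB/GAPDH/POLR2A, bidirectional fit versus DMSO.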

Measured: outcome

Sequence of Signal transducer and activator of transcription 3 (Homo sapiens) (P40763 whole entry, looked up): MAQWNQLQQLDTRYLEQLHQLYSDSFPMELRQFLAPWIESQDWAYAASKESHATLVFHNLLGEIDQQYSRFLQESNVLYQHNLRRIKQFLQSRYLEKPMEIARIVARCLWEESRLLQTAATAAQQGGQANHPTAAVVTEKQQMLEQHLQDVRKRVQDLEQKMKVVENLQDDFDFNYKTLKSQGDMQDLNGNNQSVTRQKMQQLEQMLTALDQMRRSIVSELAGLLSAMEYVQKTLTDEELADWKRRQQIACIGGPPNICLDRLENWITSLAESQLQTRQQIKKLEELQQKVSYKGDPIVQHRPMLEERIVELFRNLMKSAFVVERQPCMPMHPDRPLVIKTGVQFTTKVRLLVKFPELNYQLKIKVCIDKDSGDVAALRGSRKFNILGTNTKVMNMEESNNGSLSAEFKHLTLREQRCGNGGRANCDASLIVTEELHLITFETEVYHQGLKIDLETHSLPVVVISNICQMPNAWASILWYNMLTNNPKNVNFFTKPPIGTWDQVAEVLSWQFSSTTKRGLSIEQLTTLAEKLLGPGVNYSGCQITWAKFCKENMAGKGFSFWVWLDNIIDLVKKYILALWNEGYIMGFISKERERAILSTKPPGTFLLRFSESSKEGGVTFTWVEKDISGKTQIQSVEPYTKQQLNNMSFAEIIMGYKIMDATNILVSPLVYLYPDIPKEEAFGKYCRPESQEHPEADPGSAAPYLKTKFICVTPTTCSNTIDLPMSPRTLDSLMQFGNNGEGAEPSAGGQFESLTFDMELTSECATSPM
Sequence of Nuclear factor erythroid 2-related factor 2 (Homo sapiens) (Q16236 whole entry, looked up): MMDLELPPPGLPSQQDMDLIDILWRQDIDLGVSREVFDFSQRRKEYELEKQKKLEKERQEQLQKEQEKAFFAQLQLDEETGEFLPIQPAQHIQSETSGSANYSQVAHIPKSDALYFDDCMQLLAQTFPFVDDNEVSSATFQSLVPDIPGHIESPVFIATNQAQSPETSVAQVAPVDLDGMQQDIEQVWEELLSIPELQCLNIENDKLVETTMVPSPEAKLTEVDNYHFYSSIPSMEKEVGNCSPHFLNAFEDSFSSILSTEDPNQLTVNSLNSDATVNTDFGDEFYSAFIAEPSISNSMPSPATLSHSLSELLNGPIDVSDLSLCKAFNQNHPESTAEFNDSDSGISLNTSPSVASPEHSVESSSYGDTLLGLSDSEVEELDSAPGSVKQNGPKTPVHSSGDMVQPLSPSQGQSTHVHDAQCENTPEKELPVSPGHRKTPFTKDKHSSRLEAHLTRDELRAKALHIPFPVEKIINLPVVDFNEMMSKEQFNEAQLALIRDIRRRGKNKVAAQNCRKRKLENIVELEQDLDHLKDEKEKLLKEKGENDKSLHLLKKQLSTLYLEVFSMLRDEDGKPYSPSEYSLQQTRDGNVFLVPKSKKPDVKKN
Sequence of Nuclear factor NF-kappa-B p105 subunit (Homo sapiens) (P19838 whole entry, looked up): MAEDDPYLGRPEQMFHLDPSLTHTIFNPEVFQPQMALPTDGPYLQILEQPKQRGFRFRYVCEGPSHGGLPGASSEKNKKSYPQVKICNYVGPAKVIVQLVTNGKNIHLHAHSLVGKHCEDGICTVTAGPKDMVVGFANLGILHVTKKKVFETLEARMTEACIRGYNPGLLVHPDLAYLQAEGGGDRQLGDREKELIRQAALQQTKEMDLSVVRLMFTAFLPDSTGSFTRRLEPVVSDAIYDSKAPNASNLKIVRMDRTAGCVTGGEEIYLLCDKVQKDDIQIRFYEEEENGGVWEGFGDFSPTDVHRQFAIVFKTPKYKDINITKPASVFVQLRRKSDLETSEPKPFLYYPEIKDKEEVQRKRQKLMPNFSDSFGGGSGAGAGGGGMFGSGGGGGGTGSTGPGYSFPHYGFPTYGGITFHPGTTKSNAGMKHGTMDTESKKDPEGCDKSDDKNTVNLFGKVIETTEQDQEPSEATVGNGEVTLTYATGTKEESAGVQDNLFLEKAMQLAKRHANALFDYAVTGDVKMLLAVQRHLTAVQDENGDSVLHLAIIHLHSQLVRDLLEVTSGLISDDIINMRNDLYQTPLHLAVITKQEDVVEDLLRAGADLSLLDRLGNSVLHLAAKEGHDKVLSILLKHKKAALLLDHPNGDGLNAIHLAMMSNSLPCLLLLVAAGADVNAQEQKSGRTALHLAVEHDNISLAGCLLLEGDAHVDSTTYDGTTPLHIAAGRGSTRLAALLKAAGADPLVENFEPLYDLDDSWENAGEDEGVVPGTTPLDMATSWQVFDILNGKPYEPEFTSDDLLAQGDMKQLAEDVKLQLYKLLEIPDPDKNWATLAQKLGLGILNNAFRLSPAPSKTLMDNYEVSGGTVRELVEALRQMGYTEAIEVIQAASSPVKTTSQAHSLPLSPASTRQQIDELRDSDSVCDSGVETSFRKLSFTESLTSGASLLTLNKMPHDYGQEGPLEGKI

Cc1ccc(S(=O)(=O)NC(=O)NN2CCCCCC2)cc1
inactive: [1] | [2] | [3] | [4] | [5] | MYC, MYC (gene 4609) | [6] | [7] | [8] | [9] | [10] | [11] | [12] | [13] | [14] | [15] | [16] | [17] | [18] | [19]

OC(Cn1cncn1)(Cn1cncn1)c1ccc(F)cc1F
inactive: [1] | [2] | [3] | [4] | [5] | MYC, MYC (gene 4609) | [6] | [7] | [8] | [9] | [10] | [11] | [12] | [13] | [14] | [15] | [16] | [17] | [18] | [19]

O=C(O)c1ccc2c(c1)nc(C(=O)NC1CCN(C3CC3)CC1)n2Cc1cc(-c2ccc(Cl)s2)on1
inactive: [1] | [2] | [3] | [4] | [5] | MYC, MYC (gene 4609) | [6] | [7] | [8] | [9] | [10] | [11] | [12] | [13] | [14] | [15] | [16] | [17] | [18] | [19]

CCCCCCCCCCCCCCO
inactive: [1] | [2] | [3] | [4] | [5] | MYC, MYC (gene 4609) | [6] | [7] | [8] | [9] | [10] | [11] | [12] | [13] | [14] | [15] | [16] | [17] | [18] | [19]

COS(C)(=O)=O
inactive: [1] | [2] | [3] | [4] | [5] | MYC, MYC (gene 4609) | [6] | [7] | [8] | [9] | [10] | [11] | [12] | [13] | [14] | [15] | [16] | [17] | [18] | [19]

NC(=O)N1c2ccccc2C=Cc2ccccc21
inactive: [1] | [2] | [3] | [4] | [5] | MYC, MYC (gene 4609) | [6] | [7] | [8] | [9] | [10] | [11] | [12] | [13] | [14] | [15] | [16] | [17] | [18] | [19]
